About 3,300 (8.5%) of roughly 39,000 compounds were called active. For the sample, actives were picked, then their nearest neighbours and some compounds at random.
Test system: HepG2
Assay: cytotoxicity call (relative viability < 0.9)
Details: 10 µM

SMILES	cytotoxicity call
COc1ccc(S(=O)(=O)Nc2ccc3c(c2)C(=O)N([C@@H](C)CO)C[C@@H](C)[C@@H](CN(C)C(=O)CCC(F)(F)F)OCCCC[C@@H](C)O3)cc1	inactive
COc1ccc(NC(=O)Nc2ccc3c(c2)C(=O)N([C@H](C)CO)C[C@H](C)[C@@H](CN(C)S(=O)(=O)c2ccc(C)cc2)OCCCC[C@@H](C)O3)cc1	inactive
COc1ccc(NC(=O)O[C@H]2[C@H](OC(=O)Nc3ccccc3-c3ccccc3)[C@H](OC(=O)Nc3ccccc3-c3ccccc3)[C@@H](OC)O[C@@H]2COC(=O)NCCCCCC(=O)NO)cc1	inactive
C[C@H]1CCCCO[C@@H](CN(C)Cc2ccc(C(F)(F)F)cc2)[C@@H](C)CN([C@@H](C)CO)C(=O)c2cc(NC(=O)CCCN(C)C)ccc2O1	inactive
C[C@H]1CN([C@@H](C)CO)C(=O)Cc2cc(NC(=O)C3CC3)ccc2O[C@@H]1CN(C)S(=O)(=O)c1cccs1	inactive
CCCCC(=O)OC1CCC2C3CCc4cc(O)ccc4C3CCC12C (configuration not stated)	inactive
COc1ccc(S(=O)(=O)N(C)C[C@@H]2OCCCC[C@@H](C)Oc3ccc(NC(=O)NC4CCCCC4)cc3C(=O)N([C@H](C)CO)C[C@H]2C)cc1	active
Cc1noc(C)c1NC(=O)Nc1ccc2c(c1)C(=O)N([C@H](C)CO)C[C@H](C)[C@H](CN(C)S(=O)(=O)c1cccs1)OCCCC[C@@H](C)O2	inactive
COc1ccc(NC(=O)N2CCCCN3[C@H](COCCN(C)C)[C@H](c4ccc(C#Cc5ccccc5)cc4)[C@@H]3C2)cc1	active
Cc1noc(C)c1S(=O)(=O)Nc1cccc2c1O[C@H](CN(C)Cc1ccc(C(=O)O)cc1)[C@@H](C)CN([C@H](C)CO)C2=O	inactive
Cc1ccc(S(=O)(=O)N(C)C[C@@H]2Oc3c(NC(=O)c4ccncc4)cccc3C(=O)N([C@H](C)CO)C[C@H]2C)cc1	inactive
C[C@H]1CN([C@@H](C)CO)C(=O)Cc2cc(NC(=O)Cn3cnnn3)ccc2O[C@H]1CN(C)S(=O)(=O)c1cccs1	inactive
CO[C@H]1CN(C)C(=O)c2cc(NS(C)(=O)=O)ccc2OC[C@H](C)N(C(=O)C2CCCCC2)C[C@@H]1C	inactive
C[C@H]1CN([C@@H](C)CO)C(=O)Cc2cc(NC(=O)Cn3cnnn3)ccc2O[C@H]1CN(C)Cc1ccc(C(=O)O)cc1	inactive
COC(=O)C1=C(C)NC(C)=C(C(=O)OC)C1c1ccccc1[N+](=O)[O-]	inactive
C[C@@H]1CN([C@H](C)CO)C(=O)c2cc(NS(=O)(=O)c3ccc(Cl)cc3)ccc2O[C@@H]1CN(C)C(=O)Nc1ccc(C(F)(F)F)cc1	active
COCC#Cc1ccc2c(c1)O[C@H](CN(C)C(=O)Nc1ccccc1F)[C@H](C)CN([C@@H](C)CO)S2(=O)=O	inactive
C[C@@H]1CCCCO[C@H](CN(C)S(C)(=O)=O)[C@@H](C)CN([C@H](C)CO)C(=O)c2cc(NS(=O)(=O)c3cn(C)cn3)ccc2O1	inactive
CN(C)CCN1CCN(C)C2(CCN(S(=O)(=O)C3CC3)CC2)C1=O	inactive
C[C@@H]1CN([C@@H](C)CO)C(=O)c2cc(NS(=O)(=O)c3cn(C)cn3)ccc2O[C@@H](C)CCCCO[C@H]1CN(C)C(=O)CCCN(C)C	inactive
O=C(CCc1cn(CC(=O)N2CCC3(CC2)C(=O)NCN3c2ccccc2)nn1)NO	active

SMILES	cytotoxicity call
COc1cccc(NC(=O)N(C)C[C@H]2Oc3cc(C#CC4(O)CCCC4)ccc3S(=O)(=O)N([C@H](C)CO)C[C@H]2C)c1	active
COc1ccccc1NC(=O)N(C)C[C@@H]1Oc2cc(Br)ccc2S(=O)(=O)N([C@@H](C)CO)C[C@@H]1C	inactive
COc1ccc(-c2ccccn2)cc1	inactive
C[C@H](CO)N1C[C@H](C)[C@H](CN(C)S(C)(=O)=O)Oc2c(NS(=O)(=O)c3cn(C)cn3)cccc2C1=O	active
N#CCNC(=O)Cc1ccccc1	inactive
CO[C@@H]1CN(C)C(=O)c2ccc(NC(=O)Nc3ccccc3F)cc2OC[C@@H](C)N(Cc2ccccc2F)C[C@H]1C	inactive
CC(C)NC(=O)Nc1ccc2c(c1)C(=O)N([C@@H](C)CO)C[C@@H](C)[C@@H](CN(C)Cc1ccc(Oc3ccccc3)cc1)O2	inactive
C=CC1=C(C(=O)O)N2C(=O)C(NC(=O)C(=NO)c3csc(N)n3)C2SC1 (configuration not stated)	inactive
C[C@H](CO)N1C[C@H](C)[C@H](CN(C)Cc2ccc(C(F)(F)F)cc2)OCCCC[C@H](C)Oc2ccc(NC(=O)C3CCCCC3)cc2C1=O	inactive
C[C@H](CO)N1C[C@H](C)[C@H](CN(C)Cc2ccc(-c3ccccc3)cc2)Oc2ccc(NC(=O)Nc3ccc(F)cc3)cc2CC1=O	active
CC1=C(C(=O)OCCN(Cc2ccccc2)c2ccccc2)[C@H](c2cccc([N+](=O)[O-])c2)C(P2(=O)OCC(C)(C)CO2)=C(C)N1	inactive
O=C1N(Cc2ccccc2)Cc2ccccc2[C@H]2OC(c3ccc(OCCCO)cc3)=N[C@@]12Cc1ccccc1	inactive
C=CCNC(=O)[C@H]1[C@@H]2C(=O)O[C@@H](c3ccccc3)[C@@H](c3ccccc3)N2[C@@H](c2ccc(OCCO)cc2)[C@]12C(=O)Nc1ccc(C#CC3=CCCCC3)cc12	inactive
C[C@@H]1CN([C@@H](C)CO)C(=O)c2cc(NC(=O)Nc3ccc(C(F)(F)F)cc3)ccc2O[C@@H](C)CCCCO[C@H]1CN(C)S(=O)(=O)c1cn(C)cn1	inactive
C[C@@H]1CCCCO[C@@H](CN(C)Cc2ccncc2)[C@@H](C)CN([C@@H](C)CO)C(=O)c2cc(NC(=O)C3CCCCC3)ccc2O1	inactive
C[C@@H]1CN([C@@H](C)CO)C(=O)Cc2cc(NS(=O)(=O)c3cccs3)ccc2O[C@H]1CN(C)Cc1ccncc1	inactive
CC1OC(OC2C(Oc3cc(O)c4c(=O)cc(-c5ccc(O)cc5)oc4c3)OC(CO)C(O)C2O)C(O)C(O)C1O (configuration not stated)	inactive
C[C@@H]1CCCCO[C@H](CN(C)C(=O)Nc2ccc(C(F)(F)F)cc2)[C@H](C)CN([C@@H](C)CO)C(=O)c2cc(NS(=O)(=O)c3ccc(Cl)cc3)ccc2O1	inactive
O=C1c2ccccc2[C@@]2(Cc3ccccc3N(CC(F)(F)F)C2=O)[C@H](c2ccc(CO)cc2)N1Cc1ccccc1	inactive
COc1ccc(NC(=O)Nc2ccc3c(c2)CC(=O)N([C@@H](C)CO)C[C@H](C)[C@@H](CN(C)Cc2ccc(Oc4ccccc4)cc2)O3)cc1	inactive
C[C@H]1CCCCO[C@H](CN(C)CC2CCCCC2)[C@@H](C)CN([C@@H](C)CO)C(=O)c2cc(NS(=O)(=O)c3ccc(F)cc3)ccc2O1	active

SMILES	cytotoxicity call
C[C@@H]1O[C@H](O[C@@H]2[C@H](O)C[C@@]3(C)[C@@H](CC[C@]4(C)[C@H]3CC=C3[C@H]5CC(C)(C)CC[C@@]5(C(=O)O[C@H]5O[C@@H](C)[C@@H](O)[C@H](O[C@H]6OC[C@@H](O)[C@@H](O)[C@@H]6O)[C@H]5O[C@@H]5O[C@H](C)[C@H](O)[C@H](O[C@@H]6OC[C@H](O)[C@H](O[C@@H]7O[C@H](C)[C@@H](O)[C@H](O)[C@@H]7O)[C@H]6O)[C@H]5O)[C@@H](O)C[C@@]34C)[C@]2(C)CO)[C@@H](O)[C@H](O[C@H]2OC[C@@H](O)[C@@H](O[C@H]3OC[C@@H](O[C@H]4OC[C@@](O)(CO)[C@@H]4O)[C@@H](O)[C@@H]3O)[C@@H]2O)[C@@H]1O	inactive
COCc1cn(CC[C@@H]2CC[C@H](NC(=O)CCN3CCCCC3)[C@@H](CO)O2)nn1	inactive
C[C@H](CO)N1C[C@H](C)[C@@H](CN(C)S(=O)(=O)c2ccc(F)cc2)Oc2ccc(NC(=O)Cn3cnnn3)cc2CC1=O	inactive
C[C@H](CO)N1C[C@H](C)[C@H](CN(C)C(=O)Nc2ccc(C(F)(F)F)cc2)OCCCC[C@H](C)Oc2ccc(NC(=O)Nc3cccc4ccccc34)cc2C1=O	inactive
C[C@@H]1CN([C@@H](C)CO)C(=O)c2cc(NC(=O)Nc3ccc(C(F)(F)F)cc3)ccc2O[C@H]1CN(C)Cc1ccccc1	inactive
C[C@H]1CN([C@@H](C)CO)C(=O)c2cc(C#Cc3ccccc3F)cnc2O[C@H]1CN(C)S(=O)(=O)c1ccccc1F	inactive
C[C@@H]1CN([C@H](C)CO)C(=O)c2cccc(NC(=O)Nc3cccc4ccccc34)c2O[C@@H]1CN(C)Cc1ccc(Oc2ccccc2)cc1	inactive
O=C(CCCCCCC(=O)Nc1ccc([C@H]2C[C@H](c3ccccc3)O[C@H](c3ccccc3)O2)cc1)NO	inactive
C[C@@H]1CCCCO[C@H](CN(C)Cc2ccccc2)[C@@H](C)CN([C@H](C)CO)C(=O)c2cc(NS(=O)(=O)c3ccc(F)cc3)ccc2O1	inactive
COc1ccc(S(=O)(=O)N(C)C[C@@H]2OCCCC[C@@H](C)Oc3ccc(NC(=O)Nc4ccc(C(F)(F)F)cc4)cc3C(=O)N([C@H](C)CO)C[C@H]2C)cc1	inactive
COc1ccc(CN(C)C[C@H]2OCCCC[C@H](C)Oc3ccc(NC(=O)Cc4ccccc4)cc3C(=O)N([C@H](C)CO)C[C@H]2C)cc1	inactive
C[C@@H]1CN([C@H](C)CO)C(=O)c2cc(C#Cc3cccnc3)cnc2O[C@@H]1CN(C)Cc1ccc(F)cc1	inactive
C[C@@H]1CCCCO[C@@H](CN(C)Cc2ccc3c(c2)OCO3)[C@H](C)CN([C@H](C)CO)C(=O)c2cc(NC(=O)Nc3ccc4c(c3)OCO4)ccc2O1	active
Cc1ccc(S(=O)(=O)Nc2ccc3c(c2)C(=O)N([C@H](C)CO)C[C@@H](C)[C@H](CN(C)C(=O)Nc2ccc4c(c2)OCO4)OCCCC[C@@H](C)O3)cc1	inactive
C[C@H]([C@H](C)N1CC(=O)NC(=O)C1)N1CC(=O)NC(=O)C1	inactive
COc1ccc(NC(=O)Nc2cccc3c2O[C@@H](CN(C)Cc2ccc(Oc4ccccc4)cc2)[C@H](C)CN([C@@H](C)CO)C3=O)cc1	active
O=C(CN1CCOCC1)N/N=C/c1ccc([N+](=O)[O-])o1	inactive
COc1ccc(S(=O)(=O)N2C[C@@H](O)COC[C@H]3O[C@H](CC(=O)N[C@H]4CCN(Cc5ccccc5)C4)CC[C@@H]32)cc1	inactive
C[C@H]1CN([C@@H](C)CO)C(=O)Cc2cc(NC(=O)Nc3ccc(C(F)(F)F)cc3)ccc2O[C@H]1CN(C)Cc1ccc(Oc2ccccc2)cc1	active
C[C@@H]1CN([C@@H](C)CO)S(=O)(=O)c2ccc(C#Cc3ccccc3F)cc2O[C@@H]1CN(C)CC1CC1	inactive

From the antibiotic and cytotoxicity screens of Wong et al. (2023)
